This is an account of results in PubChem BioAssay (NCI).

Test systems include SR leukemia; RPMI-8226 leukemia; OVCAR-8 ovarian; OVCAR-4 ovarian; SK-OV-3 ovarian; IGROV1 ovarian; HS 578T breast; NCI/ADR-RES ovarian; OVCAR-3 ovarian; OVCAR-5 ovarian.
What all share (experiment): NCI-60 one-dose screen, 48 h (100 = growth as untreated, 0 = no growth, -100 = all killed)
Common to all, as to details: 10 µM unless noted

Where “and” joins values, the source holds several entries; their conditions need not be identical. Identical values can stand only once. The panel holds about 83,000 compounds, 20% with a hit somewhere; the sample as a whole holds those more often.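 Single-dose data. Exposure time 48 hours. Values below 10 considered active.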 Calls of active or inactive are those of the source.

As for `CCNC(=O)Oc1ccc(/C(=C(/C)Cc2ccc(OC)cc2)c2ccc(OCCN(CC)CC)cc2)cc1`, the growth is -55.3% (active) in the experiment with SR leukemia; -14.8% (active) in the experiment with RPMI-8226 leukemia; 74.8% (inactive) with OVCAR-8 ovarian; 69.4% (inactive) in the experiment with OVCAR-4 ovarian; 88.6% (inactive) with SK-OV-3 ovarian; 74.7% (inactive) in the experiment on IGROV1 ovarian. For the same compound, the growth is 45.9% (inactive) in the experiment with HS 578T breast and 78.1% (inactive) in the experiment on NCI/ADR-RES ovarian.
As for `Nc1ncc(-c2ccc3ncnc(N4CCc5ccc(Cl)cc54)c3c2)cc1C(F)(F)F`, the growth is -5.75% (active) in the experiment on SR leukemia; -3.24% (active) in the experiment with RPMI-8226 leukemia; 25.2% (inactive) in the experiment with OVCAR-8 ovarian; 8.43% (active) in the experiment with OVCAR-4 ovarian; 6.83% (active) in the experiment on SK-OV-3 ovarian; -53.3% (active) in the experiment on IGROV1 ovarian. The growth in the experiment with OVCAR-3 ovarian is 10.8% (inactive); in the experiment on HS 578T breast, -14.3% (active); in the experiment on NCI/ADR-RES ovarian, 20.3% (inactive).
With `CCOC(=O)c1ccc(Nc2ncnc3c2cnn3-c2cccc(F)c2)cc1`, the growth in the experiment with SR leukemia is 94.7% (inactive); in the experiment on RPMI-8226 leukemia, 99.5% (inactive); in the experiment with OVCAR-8 ovarian, 98.3% (inactive); in the experiment on OVCAR-4 ovarian it was 99.7% (inactive); in the experiment with SK-OV-3 ovarian, 120% (inactive); in the experiment with IGROV1 ovarian, 98.7% (inactive). Besides, the growth in the experiment with OVCAR-3 ovarian was 112% (inactive); with HS 578T breast it was 95.9% (inactive); in the experiment with NCI/ADR-RES ovarian, 103% (inactive).
For the compound `COc1cc2c(cc1OCCCOC1=C=C=C(c3ccc4c(c3)c3cc(-c5ccc(OCCCOc6cc7c(cc6OC)C(=O)N6CCC[C@H]6C=N7)cc5)ccc3n4S(=O)(=O)c3ccc(C)cc3)C=C1)N=C[C@@H]1CCCN1C2=O`, the growth in the experiment on SR leukemia is -74% (active); in the experiment with RPMI-8226 leukemia it was 17.9% (inactive); with OVCAR-8 ovarian it was 23.9% (inactive); in the experiment with OVCAR-4 ovarian, 58.2% (inactive); in the experiment on SK-OV-3 ovarian, 93.7% (inactive); in the experiment with IGROV1 ovarian it was 14% (inactive). Moreover, the results for the growth with OVCAR-3 ovarian, in the experiment on HS 578T breast and in the experiment on NCI/ADR-RES ovarian were 0.652% (active), 2.22% (active) and 94% (inactive), respectively.
With `CC[C@H](C)[C@H](NC(=O)[C@H](CCCCN)NC(=O)[C@H](CCCCN)NC(=O)[C@@H](NC(=O)[C@@H](NC(=O)[C@@H](N)Cc1cnc[nH]1)[C@@H](C)CC)[C@@H](C)CC)C(=O)N[C@@H](CCCNC(=N)N)C(=O)N[C@H](C(=O)N[C@@H](Cc1c[nH]c2ccccc12)C(=O)N[C@@H](Cc1ccc(O)cc1)C(=O)N[C@@H](CCCNC(=N)N)C(=O)N[C@@H](CCCCN)C(=O)N[C@@H](C)C(=O)N[C@@H](Cc1c[nH]c2ccccc12)C(=O)N[C@@H](Cc1cnc[nH]1)C(=O)N[C@H](C(=O)N[C@@H](CC(C)C)C(=O)NCC(=O)N[C@@H](CCCCN)C(=O)N[C@H](C(N)=O)C(C)C)C(C)C)[C@@H](C)O`, the growth was 71.9% (inactive) in the experiment on SR leukemia; 56.1% (inactive) in the experiment with RPMI-8226 leukemia; 33.7% (inactive) in the experiment with OVCAR-8 ovarian; 77.9% (inactive) in the experiment with OVCAR-4 ovarian; 35% (inactive) in the experiment with SK-OV-3 ovarian; 39.2% (inactive) in the experiment with IGROV1 ovarian. Also, the figures for the growth with HS 578T breast and in the experiment with NCI/ADR-RES ovarian were 11.6% (inactive) and 34.8% (inactive), respectively.
As for `COc1ccc(C/C(C)=C(/c2ccc(OCCN3CCCCCC3)cc2)c2ccc(OC(=O)c3ccccc3)cc2)cc1`, the growth is 71.3% (inactive) with SR leukemia; 112% (inactive) in the experiment with RPMI-8226 leukemia; 107% (inactive) in the experiment with OVCAR-8 ovarian; 98.2% (inactive) in the experiment on OVCAR-5 ovarian; 106% (inactive) in the experiment on IGROV1 ovarian; 117% (inactive) in the experiment with OVCAR-3 ovarian. In addition, the growth was 98.5% (inactive) in the experiment with HS 578T breast and 111% (inactive) with NCI/ADR-RES ovarian.
In the case of `CCOC(=O)c1nnn(Cc2cc(=O)oc3c2ccc2ccccc23)c1C`, the growth was 97.6% (inactive) in the experiment with SR leukemia; 103% (inactive) with RPMI-8226 leukemia; 98.1% (inactive) in the experiment with OVCAR-8 ovarian; 97.6% (inactive) in the experiment on OVCAR-4 ovarian; 104% (inactive) in the experiment with SK-OV-3 ovarian; 110% (inactive) in the experiment on IGROV1 ovarian. The growth in the experiment on OVCAR-3 ovarian was 103% (inactive); in the experiment with HS 578T breast, 100% (inactive); with NCI/ADR-RES ovarian it was 108% (inactive).
For the compound `O=c1c2c([nH]c3ccccc13)CCCC2`, the growth was 87.9% (inactive) and 10.9% (inactive) in the experiment with SR leukemia; 87.2% (inactive) and 38.6% (inactive) in the experiment with RPMI-8226 leukemia; 99.8% (inactive) and 40.5% (inactive) with OVCAR-8 ovarian; 100% (inactive) and 68.5% (inactive) in the experiment on OVCAR-4 ovarian; 104% (inactive) and 44.2% (inactive) in the experiment on SK-OV-3 ovarian; 111% (inactive) and 44.1% (inactive) in the experiment with IGROV1 ovarian. The growth with OVCAR-3 ovarian is 118% (inactive) and -8.45% (active); in the experiment on HS 578T breast it was 98.2% (inactive) and 72.4% (inactive); in the experiment with NCI/ADR-RES ovarian it was 104% (inactive) and 22.2% (inactive).
Consider `Cc1n(Cc2ccc3ccccc3c2)c(Cl)c(Cl)[n+]1Cc1ccc2ccccc2c1`, for which the growth was 6.73% (active) in the experiment on SR leukemia; -16.8% (active) in the experiment with RPMI-8226 leukemia; 19.1% (inactive) with OVCAR-8 ovarian; 3.21% (active) in the experiment on OVCAR-4 ovarian; 65.5% (inactive) with SK-OV-3 ovarian; -8.24% (active) with IGROV1 ovarian. Also, the growth was 5.54% (active) in the experiment on OVCAR-3 ovarian, 46.6% (inactive) in the experiment on HS 578T breast and 98.8% (inactive) in the experiment with NCI/ADR-RES ovarian.
In the case of `CN1Cn2c(ccc2C(F)(F)F)C(=O)CS1(=O)=O`, the growth in the experiment on SR leukemia is 109% (inactive); in the experiment with RPMI-8226 leukemia, 109% (inactive); with OVCAR-8 ovarian, 108% (inactive); with OVCAR-4 ovarian it was 97.4% (inactive); in the experiment on SK-OV-3 ovarian, 106% (inactive); with IGROV1 ovarian it was 104% (inactive). The figures for the growth with OVCAR-3 ovarian, with HS 578T breast and in the experiment on NCI/ADR-RES ovarian were 112% (inactive), 106% (inactive) and 103% (inactive), respectively.
For the compound `NC1=CC(=O)c2cccnc2C1=O`, the growth was -27% (active) in the experiment on SR leukemia; -25.7% (active) in the experiment on RPMI-8226 leukemia; -5.58% (active) in the experiment on OVCAR-8 ovarian; -84.5% (active) in the experiment on OVCAR-4 ovarian; 58% (inactive) with SK-OV-3 ovarian; -53.7% (active) in the experiment on IGROV1 ovarian. Besides, the growth in the experiment with OVCAR-3 ovarian was -1.02% (active); in the experiment with HS 578T breast, -10.3% (active); in the experiment on NCI/ADR-RES ovarian it was 1.37% (active).
Regarding `COc1cccc(NC(=O)c2sc3nc(C)c(C(O)c4ccccc4)cc3c2N)c1` (stereo not drawn), the growth with SR leukemia was 6.69% (active); in the experiment on RPMI-8226 leukemia, 13.8% (inactive); in the experiment with OVCAR-8 ovarian, 8.45% (active); in the experiment on OVCAR-4 ovarian, 70.3% (inactive); in the experiment with SK-OV-3 ovarian it was 12.5% (inactive); with IGROV1 ovarian, 25.7% (inactive). Also, the growth was -10.4% (active) in the experiment on OVCAR-3 ovarian, 14.6% (inactive) with HS 578T breast and 7.31% (active) in the experiment on NCI/ADR-RES ovarian.
Regarding `Clc1ccc2c(c1)N(c1ncnc3ccc(-c4cnc5[nH]ccc5c4)cc13)CC2`, the growth in the experiment with SR leukemia is 1.86% (active); in the experiment with RPMI-8226 leukemia it was 26% (inactive); in the experiment on OVCAR-8 ovarian, 27.9% (inactive); in the experiment on OVCAR-4 ovarian it was 0.279% (active); with SK-OV-3 ovarian, 28.3% (inactive); in the experiment on IGROV1 ovarian, -24% (active). Moreover, the growth is 21.5% (inactive) in the experiment with OVCAR-3 ovarian, 1.12% (active) in the experiment on HS 578T breast and 33.3% (inactive) in the experiment on NCI/ADR-RES ovarian.
With `O=C(/C=C/c1ccccc1)c1cccs1`, the growth in the experiment on SR leukemia was 94.9% (inactive) and 24.1% (inactive); in the experiment with RPMI-8226 leukemia, 49.3% (inactive) and 6.44% (active); in the experiment with OVCAR-8 ovarian, 97.5% (inactive) and 94% (inactive); in the experiment on OVCAR-4 ovarian it was 97.7% (inactive) and 87.3% (inactive); with SK-OV-3 ovarian, 104% (inactive) and 112% (inactive); in the experiment with IGROV1 ovarian, 104% (inactive) and 116% (inactive). In addition, the growth in the experiment on OVCAR-3 ovarian was 97% (inactive) and 117% (inactive); in the experiment with HS 578T breast it was 100% (inactive); with NCI/ADR-RES ovarian it was 99.5% (inactive) and 100% (inactive).
